# From PubChem BioAssay
# Compounds with a hit are over-represented: about 2.9% of the library has one in this group of screens.
# GDH-TPI counter-1 = counter-screen for M. tuberculosis FBA inhibitors: GDH-TPI coupled enzymes; GDH-TPI coupled enzyme counterscreen, NADH absorbance; inhibition, % at 4.8 µM; 360,000 compounds, 1.2% hits; AID 588335; in the data active = inhibition above about 30%;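 also: 0% = DMSO wells and 100% = wells lacking the enzyme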
# FadD28 binding = M. tuberculosis FadD28 bisubstrate binding inhibition; FadD28 bisubstrate probe binding, fluorescence polarization; inhibition, % at 12.5 µM; 360,000 compounds, 0.22% hits; AID 588549; in the data active = inhibition above about 8.5%, passing the limit was not always enough
# BioA inh = BioA (M. tuberculosis) enzyme inhibition; purified M. tuberculosis BioA enzyme, plate reader; inhibition, % at 9.99 µM; 360,000 compounds, 0.096% hits; AID 602481; in the data active = inhibition above about 40%
# Mtb FBA inh = inhibitors of M. tuberculosis fructose-bisphosphate aldolase; P9WQA3; purified M. tuberculosis FBA, fluorescence read-out; inhibition, % at 1 µM; 360,000 compounds, 2.3% hits;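 also: 0% = vehicle and 100% = reference inhibitor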
# Target sequence (P9WQA3 whole entry, looked up): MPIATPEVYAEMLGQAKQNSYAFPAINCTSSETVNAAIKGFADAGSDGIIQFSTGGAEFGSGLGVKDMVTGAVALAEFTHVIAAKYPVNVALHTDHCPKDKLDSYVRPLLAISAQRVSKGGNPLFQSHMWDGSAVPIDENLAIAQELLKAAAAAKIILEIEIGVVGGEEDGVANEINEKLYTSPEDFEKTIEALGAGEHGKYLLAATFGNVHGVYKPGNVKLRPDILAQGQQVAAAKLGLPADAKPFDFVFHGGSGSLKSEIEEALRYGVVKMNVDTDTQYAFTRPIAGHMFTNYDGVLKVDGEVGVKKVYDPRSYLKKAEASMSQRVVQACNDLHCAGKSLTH
# Mtb hypoxia rep = reduces hypoxia-regulated biosensor signal in M. tuberculosis. M. tuberculosis hypoxia-regulated fluorescent reporter, fluorescence. fluorescence inhibition, % (no concentration beside the values). 300,000 compounds, 0.1% hits. AID 1159583; in the data active = fluorescence inhibition mostly above about 23%, no sharp cut-off; inactive = mostly below about 17%
# Mtb FBA confirm = confirmation of M. tuberculosis fructose-bisphosphate aldolase inhibitors; shares compounds with Mtb FBA inh; purified M. tuberculosis FBA, fluorescence read-out; inhibition, % at 1 µM; 5,600 compounds, 78% hits;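 also: 0% = vehicle wells and 100% = reference inhibitor wells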
# GDH-TPI counter-2 = inhibits GDH-TPI coupling enzymes, flagging Mtb FBA hits | shares compounds with Mtb FBA inh | GDH-TPI coupled enzyme counterscreen, fluorescence | inhibition, % at 1 µM | 5,600 compounds, 81% hits | AID 652141; in the data active = inhibition above about 10%
# GDH-TPI dose = counter-screen for M. tuberculosis FBA inhibitors: GDH-TPI dose response. IC50, µM. GDH-TPI coupled enzyme assay, fluorescence, artifact counterscreen. shares compounds with Mtb FBA inh. 170 compounds, 79% hits. AID 652145; call rule not given here
# Numbers without * were called inactive; ? = inconclusive; . = not tested or not shown; + = active, no number. Rule as the data show it, unless noted: active = inhibition above about 27%; inactive = the rest.
SMILES,GDH-TPI counter-1,FadD28 binding,BioA inh,Mtb FBA inh,Mtb hypoxia rep,Mtb FBA confirm,GDH-TPI counter-2,others
COc1ccc(NC(=O)c2cc(C)nc3ccccc23)cc1S(=O)(=O)N1CCOCC1,6,-2,1,2,4,.,.,
CCCc1cc(=O)oc2c(C)c(OCC(=O)N3CCC[C@@H]3C(=O)O)ccc12,19,-1,0,43*,.,55*,45*,
Nc1c(C(=O)Nc2ccc(Cl)cc2)sc2nc(N3CCOCC3)c3c(c12)CCCC3,15,-2,1,37*,8,-3,-2,
CCOC(=O)CNC(=O)c1cc2c(=O)[nH]c3ccc(C)cc3c2s1,12,.,-1,32*,-9,118*,97*,
NC(=O)COc1c(-c2ccc(Br)o2)oc2ccccc2c1=O,35*,0,-2,105*,-4,154*,113*,
Cc1ccc(O)c(-c2cc3ccccc3[nH]2)c1,16,-1,3,52*,-1,71*,45*,
Cc1ccc(C(=O)Nc2nnc(NC(=S)Nc3ccccc3)s2)cc1,24,5,-13,-2,13,.,.,
Cn1cnnc1SCC(=O)N1N=C2/C(=C/c3ccco3)CCCC2C1c1ccco1 (stereo not given),19,-2,.,0,6,.,.,
CC(Oc1ccccc1Cl)C(=O)Nc1ccc(S(=O)(=O)Nc2nccs2)cc1 (stereo not given),0,0,-1,3,11,.,.,
Cc1ccc(-c2cc(C(F)F)n3ncc(C(=O)N4CCc5ccccc54)c3n2)cc1,10,1,.,-2,-9,.,.,
O=C(NCC[C@@H]1CC[C@H](NS(=O)(=O)c2ccc(Oc3ccccc3)cc2)[C@@H](CO)O1)C1CC1,.,.,1,.,.,.,.,
Cc1ccc(C(=O)N(CC(=O)NC2CCCCC2)c2ccccc2C)s1,3,-1,0,2,6,.,.,
CC1(C(=O)N(CC(=O)NC2CCCC2)Cc2ccco2)CC(=O)N=C2C=CC=CN21 (stereo not given),15,0,-2,65*,4,118*,72*,
COc1ccc(NC(=O)Nc2ccc3c(c2)C(=O)N([C@@H](C)CO)C[C@@H](C)[C@@H](CN(C)C(=O)Nc2c(C)noc2C)O3)cc1,.,.,1,.,.,.,.,
CC(=O)Nc1ccc(NC(=O)Nc2cccc(Cl)c2)cc1,5,0,0,-1,0,.,.,
COc1cc2cc(Oc3ccc4ccc(=O)oc4c3)c(=O)oc2cc1O[C@@H]1O[C@H](CO)[C@@H](O)[C@H](O)[C@H]1O,19,?,3,16,.,.,.,
CSc1ncc(C(=O)Nc2cccc(S(N)(=O)=O)c2)n1-c1ccccc1,-3,-1,-1,39*,14,168*,132*,
C=CCNc1nc(-c2ccc([N+](=O)[O-])cc2)cs1,16,0,.,3,12,.,.,
Cc1noc(C)c1S(=O)(=O)N(C)C[C@@H]1Oc2ccc(NS(=O)(=O)c3ccc(Cl)cc3)cc2C(=O)N([C@H](C)CO)C[C@@H]1C,.,.,3,.,.,.,.,
COCC#Cc1cnc2c(c1)C(=O)N([C@H](C)CO)C[C@H](C)[C@H](CN(C)C(=O)c1cccnc1)O2,.,.,0,.,.,.,.,
Nc1cc(Cl)ccc1C(=O)OCC(=O)NC1CCCCCCC1,7,0,.,27*,9,73*,56*,
O=S(=O)(Cc1ccccc1)N1CCN(C2Cc3ccccc3C2)CC1,9,3,-2,29*,6,+,+,
O=C(Nc1cccc(-c2nc3cc(Cl)ccc3o2)c1)C1CCCO1 (stereo not given),2,0,0,8,2,.,.,
COc1cc(CNc2ccc3[nH]c(=O)[nH]c3c2)ccc1OCc1ccc(F)cc1,5,-2,-2,-1,3,.,.,
C=C(Cl)COc1ccc2c(CCCC)cc(=O)oc2c1,2,-2,.,24,.,.,.,
NC(=O)C1CCN(C(=O)CCNS(=O)(=O)c2ccccc2F)CC1,-5,-1,0,37*,8,11,6,GDH-TPI dose=>10
Nc1nccnc1C(=O)OCC(=O)NCCc1ccc(Cl)cc1,2,.,0,102*,7,-5,-5,
CCOC(=O)CN(c1ccccn1)S(=O)(=O)c1ccc(OC)cc1,13,0,.,46*,5,138*,100*,
CN1C(=O)c2ccccc2N(C)C1c1ccc(F)cc1 (stereo not given),1,-2,2,54*,12,40*,35*,
